Sampled rows, rich in hits. Any-hit rate of the full collection: about 12%.
JMJD2A Tudor = blocks the human JMJD2A Tudor domain; AlphaScreen JMJD2A-Tudor / H3K4me3 peptide binding; Potency, µM (titrated, usually from 114 µM), usual class: inhibitors; hit rate 4.4% among 390,000; AID 504339; further: nearly all actives have a fitted effect of over 50% in size
Target sequence (O75164 whole entry, looked up, the tested form may be a part): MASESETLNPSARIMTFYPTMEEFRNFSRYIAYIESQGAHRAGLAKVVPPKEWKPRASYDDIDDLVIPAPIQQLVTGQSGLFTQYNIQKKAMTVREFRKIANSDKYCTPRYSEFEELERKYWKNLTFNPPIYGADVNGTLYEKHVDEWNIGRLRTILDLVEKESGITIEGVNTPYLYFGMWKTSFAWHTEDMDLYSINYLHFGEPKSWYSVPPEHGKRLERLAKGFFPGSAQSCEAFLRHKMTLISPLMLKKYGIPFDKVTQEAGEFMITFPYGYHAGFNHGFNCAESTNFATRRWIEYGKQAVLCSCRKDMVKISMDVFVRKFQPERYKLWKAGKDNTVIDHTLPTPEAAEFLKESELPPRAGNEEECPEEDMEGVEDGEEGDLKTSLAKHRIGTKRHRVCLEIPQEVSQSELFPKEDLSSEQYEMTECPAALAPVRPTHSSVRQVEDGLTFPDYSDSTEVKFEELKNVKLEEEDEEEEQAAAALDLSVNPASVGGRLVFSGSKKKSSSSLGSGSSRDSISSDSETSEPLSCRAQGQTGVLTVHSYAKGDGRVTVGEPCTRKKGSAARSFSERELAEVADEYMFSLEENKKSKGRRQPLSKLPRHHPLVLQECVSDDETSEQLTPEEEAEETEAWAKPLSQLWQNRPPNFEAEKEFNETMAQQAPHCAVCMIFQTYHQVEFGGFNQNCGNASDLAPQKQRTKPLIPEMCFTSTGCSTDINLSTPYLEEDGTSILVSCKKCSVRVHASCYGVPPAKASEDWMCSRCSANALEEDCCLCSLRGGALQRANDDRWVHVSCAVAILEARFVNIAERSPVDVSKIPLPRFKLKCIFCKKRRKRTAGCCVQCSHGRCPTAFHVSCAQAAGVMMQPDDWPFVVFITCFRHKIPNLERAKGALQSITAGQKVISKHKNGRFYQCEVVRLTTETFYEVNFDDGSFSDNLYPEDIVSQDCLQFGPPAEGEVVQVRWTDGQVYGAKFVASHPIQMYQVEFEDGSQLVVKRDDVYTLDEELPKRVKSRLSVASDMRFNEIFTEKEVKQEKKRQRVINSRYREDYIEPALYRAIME
Sfp inh = Sfp phosphopantetheinyl transferase inhibition; Q9F4F7; Biochemical Sfp PPTase activity, qHTS; Potency, µM, most hits filed as inhibitors; hit rate 3.5% among 310,000; AID 1490;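 further: the enzyme is Sfp with the accession as filed and its product quenches rhodamine fluorescence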
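Sfp 15 nM + cpd, 15 min RT; start w/ rhodamine-CoA 5 uM, BHQ-2-YbbR 12.5 uM (final); 50 mM Hepes pH 7.6, 10 mM MgCl2, 0.01% NP-40, 0.01% BSA; read 525/598 nm at 0 and 30 min.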
BAZ2B inh = blocks human BAZ2B; AlphaScreen BAZ2B-H3K14Ac peptide displacement; Potency, µM (doses to about 114 µM), usual class: inhibitors; hit rate 4.4% among 360,000; AID 504333; further: nearly all actives have a fitted effect of over 60% in size
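Compounds, titrated to a top concentration of 110 uM, were incubated 30 min at room temperature with preformed BAZ2B/acetyl-K14 H3 peptide complex (50 nM each). Proximity signal was measured by AlphaScreen after 20 min with beads.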
G9a block = blocks human histone lysine methyltransferase G9a; hit rate 8.8% among 350,000; Q96KQ7; G9a H3K9 monomethylation, AlphaScreen, 2 h; Potency, µM (series often up to 102 µM), actives largely listed as inhibitors; further: nearly all actives have a fitted effect of over 75% in size
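AlphaScreen detection with an anti-monomethyl H3K9 antibody quantified product after a 2 h room-temperature reaction containing 500 nM biotinylated H3K9 peptide, 20 µM SAM and 20 nM enzyme, which had been preincubated 15 min with compound.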
HP1b binding inh = inhibitors of HP1-beta chromodomain binding to methylated histone tails | AlphaScreen HP1-beta / biotin-H3K9me3 peptide binding | Potency, µM (series often up to 114 µM), most hits filed as inhibitors | P83916 | hit rate 0.56% among 390,000; further: nearly all actives have a fitted effect of over 70% in size
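Compound inhibition of the preformed complex between 50 nM HP1-beta and 50 nM biotinylated H3K9me3 peptide was read by AlphaScreen. Buffer was PBS pH 7.4 with 0.01% Tween-20. Incubations ran 30 min at room temperature, with 10 ug/mL donor/acceptor beads.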
Numbers stand for hits; . = inactive; ? = inconclusive; / = not tested or not shown; ! = repeats disagree; [ ] = remark or other dose. The call rests on the fitted dose curve; in most records, active means well fitted curve in the direction sought with a large enough effect; inconclusive means small, poorly fitted or top-dose-only effect, or another doubt; inactive means no such curve, though single readings can be large; an effect the other way counts as inactive or inconclusive.

SMILES | JMJD2A Tudor | Sfp inh | BAZ2B inh | G9a block | HP1b binding inh
COc1ccc(NC2CC(=O)N(C(C)C)C2=O)cc1 (centres undefined) | . | . | . | 22µM | .
COc1ccc2[nH]c3c(c2c1)CCNC3C (centres undefined) | . | . | . | . | .
O=CC(Cl)P(=O)(N1CCCCC1)N1CCCCC1 (centres undefined) | . | . | . | . | .
CCn1c(N)c(C(=O)NC)sc1=S | 56µM | 2.2µM | ? | ? | .
COc1cc(CN2CC3CC(C2)c2cccc(=O)n2C3)cc(OC)c1OC (centres undefined) | . | . | 79.4µM | .[12.7 µM] | .
Cc1ccccc1-n1c(O)c(/C=N/NC(=O)c2ccncc2)c(=O)[nH]c1=O | 89µM | . | ? | . | .
O=C(O)C1Sc2[nH]c(=O)sc2C2c3cc(Cl)ccc3OC(=O)C12 (centres undefined) | ? | 50µM | ? | 28µM | .
COC(=O)C1=C(c2ccc(OCc3ccccc3)cc2)C[C@@H]2CC[C@H]1N2C(=O)NCc1ccc(N(C)C)cc1 | ? | / | 8.9µM | .[2.33 µM] | .
C=CCn1c(O)c(/C(C)=N/NC(=S)Nc2ccccc2)c(=O)[nH]c1=O | ? | 35.5µM | . | . | .
COc1ccc(C(CNC(=O)c2ccc3c(c2)CCC3)N(C)C)cc1 (centres undefined) | . | . | . | . | .
N#CC1(c2ccccc2)CCN(C2CC(=O)N(c3ccc(F)cc3)C2=O)CC1 (centres undefined) | . | . | . | / | .
Cn1c(O)c(C(=O)c2ccccc2Cl)c(=O)n(C)c1=O | 89.1µM | . | / | ? | .
Cc1ccccc1CC(=O)N(CCN(C)C)CC1CCCN(Cc2ccccc2F)C1 (centres undefined) | . | . | . | . | .
COC(=O)[C@]12OC[C@]34C([C@@H](O)[C@@H]1O)[C@]1(C)CC(=O)C(O)=C(C)[C@@H]1C[C@H]3OC(=O)[C@H](O)[C@@H]24 (some centres undefined) | . | . | . | . | .
Cn1sc(Cl)cc1=O | / | . | / | .[12.7 µM] | /
CCCCN1C(=O)/C(=C\c2ccco2)C(=O)N(CCc2ccccc2)C1=O | ? | ? | 35µM | 32µM | ?
Cn1c(=O)oc2cc(S(=O)(=O)N3CCCC(C(=O)N4CCN(c5cccc(Cl)c5)CC4)C3)ccc21 (centres undefined) | . | / | . | ? | .
CC(C)(C)c1ccc(-c2c(C(=O)O)c(C(=O)O)c3n2CSC3)cc1 | . | . | ? | . | .
COc1ccc(N2CCN(CCc3ccncc3)CC2)cc1 | . | . | . | . | .
CCC(=NCCO)c1c(O)n(-c2ccccc2)c(=O)[nH]c1=O | . | . | . | .[2.33 µM] | .
O=C(CN1CCCCC1c1cccnc1)c1ccccc1 (centres undefined) | / | . | / | / | /
O=[N+]([O-])c1ccc(N2CCCCC2)c2ncccc12 | ? | . | ? | ? | ?
Cc1cccn2c(=O)c(C=Nc3ccccc3)c(NCc3ccco3)nc12 | . | 50µM | ? | 50µM | .
COc1ccc(CCNCc2ccccc2F)cc1 | 20µM | . | 45µM | . | .
O=c1[nH]c(=O)n(Cc2ccco2)c(O)c1C=NCCN1CCOCC1 | . | . | . | ? | .
SMILES | JMJD2A Tudor | Sfp inh | BAZ2B inh | G9a block | HP1b binding inh
COC(=O)C(NC(=S)N1CC2C[C@@H](C1)Cn1c2cccc1=O)C(C)C (some centres undefined) | . | . | . | . | .
COC1CC(C)C(OC)c2cc(O)cc(c2O)NC(=O)C(C)=CC=CC(C)C(OC(N)=O)C(C)=CC(C)C1OC (centres undefined) | 89µM | / | / | / | 71µM
Cc1c(NC(=O)C(C)OC(=O)Cc2ccccc2)c(=O)n(-c2ccccc2)n1C (centres undefined) | . | . | . | . | .
Cc1ccc(Cn2c(SCc3ccc(C(=O)NC4CCCC4)cc3)nc3ccncc32)cc1 | . | / | . | ? | .
COc1ccc(/C=N/N=C(/N)N[N+](=O)[O-])c(OC)c1 | . | . | . | . | .
COc1cc(C(=O)NC(=S)N2C[C@H]3C[C@H](C2)c2cccc(=O)n2C3)cc(OC)c1OC | . | ? | ? | 25.1µM | .
O=C(COc1ccc(Br)cc1)N1CCN(Cc2ccncc2)CC1 | 1µM | . | . | 17.8µM | ?
COc1ccccc1CNCCc1ccc(F)cc1 | 32µM | . | 50µM | . | ?
Cc1nc2ccc(Cl)cc2c(=O)n1-c1ccccc1Cl | . | . | . | / | .
O=c1[nH]c(=O)n(Cc2ccco2)c(O)c1C=NCc1ccco1 | . | 25µM | 56µM | .[0.501 µM] | .
Cc1ccc2c(CN3CC=C(c4ccccc4)CC3)cc(=O)oc2c1C | . | . | . | 50µM | .
NCCc1c[nH]c2ccc(F)cc12 | / | . | . | ? | /
O=C(NC(=S)Nc1ccccc1N1CCCC1)c1ccccc1Br | / | . | 11µM | 10µM | /
COc1ccc(CCNCc2ccc(Br)cc2)cc1OC | 20µM | . | 50µM | . | ?
CN(C)C(=S)SSC(=S)N(C)C | . | 3.5µM! | . | 1.3µM | .
NC(=NCCCC(N)C(=O)O)N[N+](=O)[O-] (centres undefined) | / | . | / | / | /
O=c1[nH]c(=O)n(-c2cccc3ccccc23)c(O)c1C=NCCCn1ccnc1 | . | . | 56µM | . | .
S=c1[nH]nc(C2CC2)n1Cc1ccccc1 | 16µM | 56µM | / | 6.3µM | .
CCOC(=O)c1c(/N=C/C2C(=O)NC(=S)NC2=O)sc2c1CCC2 | 50µM | 13µM | . | ? | .
O=C(CCN1CCN(c2ccccc2)CC1)c1ccc(Br)cc1 | . | . | ? | 20µM | .
COc1ccc(Cl)cc1NC(=O)C1CCN(c2nnc(C)c3c(C)n(-c4ccccc4)nc23)CC1 | . | / | . | . | .
Cc1cc(C)cc(Oc2nc3ccccn3c(=O)c2/C=C(\C#N)c2nc3ccccc3s2)c1 | . | / | . | 3.55µM | .
CCCN(CCC)CCc1ccc(O)c(O)c1 | / | . | / | 20µM! | /
O=C1CC(O)(CF)CCO1 (centres undefined) | / | . | / | / | /
CCNC(=S)NCCC1=c2ccccc2=N/C1=C\c1c(O)n(C)c(=O)n(C)c1=O | . | 16µM | ? | 10µM | ?
SMILES | JMJD2A Tudor | Sfp inh | BAZ2B inh | G9a block | HP1b binding inh
ClCCN(CCCl)c1ccc(-n2cnc3c(Cl)ncnc32)cc1 | . | / | / | / | .
Cc1ccc(NC(=O)CCNC(=O)N2C[C@H]3C[C@@H](C2)c2cccc(=O)n2C3)c(C)c1 | . | . | . | .[12.7 µM] | .
C[C@@H](N)[C@@H](O)c1ccc(O)c(O)c1 | / | 56µM | / | 2µM | /
CN1C(=O)[C@@H](NC(=O)c2cc3ccccc3[nH]2)N=C(c2ccccc2)c2ccccc21 | / | . | / | . | /
C=CCn1c(-c2ccc([N+](=O)[O-])cc2)n[nH]c1=S | 8.9µM | . | . | 5.6µM | .
CN1[C@@H]2CC[C@H]1CC(OC1c3ccccc3CCc3ccccc31)C2 (some centres undefined) | 79µM | . | . | .[5.15 µM] | .
C=CC[n+]1c(-c2ccc(C)cc2)csc1Nc1c(C)n(C)n(-c2ccccc2)c1=O | . | . | ? | 18µM | .

High-throughput results deposited in PubChem by National Center for Advancing Translational Sciences (NCATS).
